Values joined by “and” are separate entries in the source; they are usually repeats but may differ in a detail not shown here. Identical values can stand only once. Records with an inconclusive call do not appear. Some compounds were tested as several samples or in several runs, with calls that do not always agree. Active and inactive are the calls of the source. Unless noted, the call rests on the fitted dose curve.
Key:
[1] = Nuclear factor erythroid 2-related factor 2/antioxidant responsive element (Nrf2/ARE) small molecule agonists: qHTS cell viability counter screen in human keratinocytes (AID 1919968; active means well fitted curve in the direction sought with a large enough effect in the repeat runs; an effect the other way counts as inactive or inconclusive; further: nearly all actives have a fitted effect of over 55% in size; further: potency means the concentration at half of the fitted maximal effect)
Summary of the method: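 Viability counter-screen: KeratinoSens reporter cells, DMSO-delivered compounds, 23 h at 37 C, CellTiter-Fluor fluorescence.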

[2] = Nuclear factor erythroid 2-related factor 2/antioxidant responsive element (Nrf2/ARE) small molecule agonists: luciferase reporter gene qHTS assay in human keratinocytes (AID 1919969); further: nearly all actives have a fitted effect of over 35% in size; further: potency means the concentration at half of the fitted maximal effect
[3] = biological target: Gonadotropin-releasing hormone receptor (Homo sapiens) (UniProt P30968); assay: Human gonadotropin-releasing hormone receptor (GnRHR) small molecule agonists, calcium flux assay in GnRHR-HEK293 cells (AID 1920063); further: nearly all actives have a fitted effect of over 35% in size
Gonadotropin-releasing hormone receptor (Homo sapiens), sequence (P30968 whole entry, looked up): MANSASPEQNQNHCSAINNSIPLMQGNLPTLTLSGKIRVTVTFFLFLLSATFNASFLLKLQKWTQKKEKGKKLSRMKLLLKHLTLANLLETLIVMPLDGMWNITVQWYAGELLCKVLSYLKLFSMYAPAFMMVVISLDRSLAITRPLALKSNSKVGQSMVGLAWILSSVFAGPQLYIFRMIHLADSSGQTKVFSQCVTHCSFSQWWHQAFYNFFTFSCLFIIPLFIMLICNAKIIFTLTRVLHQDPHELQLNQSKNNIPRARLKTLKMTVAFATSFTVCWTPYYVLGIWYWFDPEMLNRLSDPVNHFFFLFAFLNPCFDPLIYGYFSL
Summary of the method: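 Tox21-format agonist screen using human GnRHR-expressing HEK293 cells and a fluorescent calcium dye; kinetic 3-min fluorescence reading after compound addition, 15-point concentration series run in triplicate.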

[4] = biological target: KiSS-1 receptor (Homo sapiens) (UniProt Q969F8); assay: Human kisspeptin (KISS1R) small molecule agonists, calcium flux assay in KISS1R-HEK293 cells (AID 1920064; active means well fitted curve in the direction sought with a large enough effect in the repeat runs; an effect the other way counts as inactive or inconclusive)
KiSS-1 receptor (Homo sapiens), sequence (Q969F8 whole entry, looked up): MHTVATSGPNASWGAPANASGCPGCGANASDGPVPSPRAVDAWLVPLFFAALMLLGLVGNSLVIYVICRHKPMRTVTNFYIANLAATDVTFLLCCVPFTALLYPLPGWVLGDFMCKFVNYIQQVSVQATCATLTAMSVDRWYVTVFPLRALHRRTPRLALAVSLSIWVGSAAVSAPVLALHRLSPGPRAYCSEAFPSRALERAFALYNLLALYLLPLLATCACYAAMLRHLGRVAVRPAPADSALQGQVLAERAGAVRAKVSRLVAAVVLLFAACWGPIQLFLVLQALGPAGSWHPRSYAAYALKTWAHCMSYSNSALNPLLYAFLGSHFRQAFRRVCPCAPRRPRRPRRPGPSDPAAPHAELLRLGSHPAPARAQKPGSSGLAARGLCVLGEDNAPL
Summary of the method: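 Intracellular calcium mobilization in KISS1R-HEK293 cells was recorded by fluorescence (Ex/Em 480/540) for 3 min following compound addition to cells pre-loaded 1 h with calcium dye.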

[5] = p53 small molecule agonists, cell-based qHTS assay with human liver microsomes: qHTS cell viability counter screen (AID 1963579); further: nearly all actives have a fitted effect of over 45% in size
Summary of the method: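 Cytotoxicity counter screen: p53RE-bla, 4,000 cells/well; 5 h settle, 37 C/5% CO2; cpd + HLM 0.5 mg/mL + NADPH 0.5 mg/mL (final); 16 h, 37 C; CellTiter-Glo, 30 min RT, luminescence.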

[6] = p53 small molecule agonists, cell-based qHTS assay with rat liver microsomes: qHTS cell viability counter screen (AID 1963580); further: nearly all actives have a fitted effect of over 45% in size
Summary of the method: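 p53RE-bla HCT-116 cells (4,000/well) rested 5 h at 37 C, then given Tox21 compounds in DMSO with rat liver microsomes (0.5 mg/mL final) plus NADPH (0.5 mg/mL final) for 16 h at 37 C. Viability read by CellTiter-Glo luminescence after 30 min at room temperature.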

[7] = p53 small molecule agonists, cell-based qHTS assay: qHTS cell viability counter screen (AID 1963581); further: nearly all actives have a fitted effect of over 45% in size
Summary of the method: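 Compounds are pinned onto HCT-116 p53RE-bla cells and left 16 h at 37 C. Following the reporter FRET read, ATP is quantified by CellTiter-Glo luminescence after 30 min at room temperature.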

[8] = cAMP Responsive Elements (CRE) small molecule agonists, cell-based qHTS assay (AID 1963590)
Summary of the method: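 FRET-based beta-lactamase readout (LiveBLAzer B/G, 2 h RT) quantified CRE activation in HEK 293T CRE-bla cells after 3 h treatment with DMSO-dissolved compounds.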

[9] = cAMP Responsive Elements (CRE) small molecule antagonists, cell-based qHTS assay (AID 1963591; active means well fitted inhibition curve with a large enough effect in the signal ratio in the repeat runs, not every such curve was filed as active; the % refers to the signal ratio)
Summary of the method: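 qHTS in CRE-bla HEK 293T cells: compound in DMSO, then 0.25 uM NKH477 (final), 3 h at 37 °C/5% CO2; beta-lactamase FRET read-out after 2 h substrate incubation.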

[10] = biological target: Beta-2 adrenergic receptor (Homo sapiens) (UniProt P07550); assay: Adrenergic beta2 receptor (ADRB2) small molecule antagonists, cell-based qHTS assay (AID 1963592); further: series mostly up to about 92 µM; nearly all actives have a fitted effect of over 50% in size
Beta-2 adrenergic receptor (Homo sapiens), sequence (P07550 whole entry, looked up): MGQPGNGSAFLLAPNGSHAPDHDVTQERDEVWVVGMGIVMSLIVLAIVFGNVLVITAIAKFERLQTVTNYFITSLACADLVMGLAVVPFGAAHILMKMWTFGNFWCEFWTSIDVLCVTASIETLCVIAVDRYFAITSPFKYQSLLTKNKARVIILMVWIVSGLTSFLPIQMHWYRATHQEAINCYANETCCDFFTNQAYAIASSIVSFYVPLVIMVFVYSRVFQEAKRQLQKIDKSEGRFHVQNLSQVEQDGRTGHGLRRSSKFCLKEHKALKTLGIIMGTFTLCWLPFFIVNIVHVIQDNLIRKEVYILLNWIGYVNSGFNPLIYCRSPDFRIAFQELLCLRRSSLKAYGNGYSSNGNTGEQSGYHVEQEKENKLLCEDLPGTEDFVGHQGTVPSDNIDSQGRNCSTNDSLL
Summary of the method: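 Cells (CHO, stable ADRB2 overexpression) incubated 18-20hr at 37C; compounds added from DMSO; agonist mix (1nM isoproterenol, 100uM IBMX, 25uM Ro-20-1724) added; 0.5hr RT; d2-cAMP and anti-cAMP-cryptate added; 1hr RT; 665/615 nm read.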

[11] = biological target: Beta-2 adrenergic receptor (Homo sapiens) (UniProt P07550); assay: Adrenergic beta2 receptor (ADRB2) small molecule agonists, cell-based qHTS assay (AID 1963593); further: potency means the concentration at half of the fitted maximal effect
Summary of the method: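 CHO cells stably over-expressing ADRB2 were plated overnight at 37C, then dosed with compounds plus a stimulation mix containing 100uM IBMX and 25uM Ro-20-1724 for 0.5hr at room temperature. cAMP was measured by HTRF competition, 1hr.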

[12] = biological target: D(2) dopamine receptor (Homo sapiens) (UniProt P14416); assay: Dopamine D2 receptor (DRD2) small molecule agonists, cell-based qHTS assay (AID 1963594); further: nearly all actives have a fitted effect of over 35% in size
D(2) dopamine receptor (Homo sapiens), sequence (P14416 whole entry, looked up): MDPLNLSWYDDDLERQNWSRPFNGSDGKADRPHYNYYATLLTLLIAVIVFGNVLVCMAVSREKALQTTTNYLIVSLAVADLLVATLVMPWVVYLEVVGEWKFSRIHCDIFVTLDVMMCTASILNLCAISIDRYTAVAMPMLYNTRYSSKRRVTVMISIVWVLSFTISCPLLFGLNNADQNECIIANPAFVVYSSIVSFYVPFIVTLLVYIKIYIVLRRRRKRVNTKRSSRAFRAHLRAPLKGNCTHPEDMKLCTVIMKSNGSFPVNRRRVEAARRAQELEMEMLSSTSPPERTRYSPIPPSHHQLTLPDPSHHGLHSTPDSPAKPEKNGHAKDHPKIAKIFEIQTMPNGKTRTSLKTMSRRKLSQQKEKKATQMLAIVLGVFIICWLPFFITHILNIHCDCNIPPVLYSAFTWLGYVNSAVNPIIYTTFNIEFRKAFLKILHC
Summary of the method: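 HEK293 cells stably expressing DRD2 were cultured 24 h at 37 C, then given Ro20-1724 (0.1 mM final) and compounds for 10 min at room temperature. NKH477 (200nM) was then added for 30 min. cAMP was read by HTRF.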

[13] = biological target: D(2) dopamine receptor (Homo sapiens) (UniProt P14416); assay: Dopamine D2 receptor (DRD2) small molecule antagonists, cell-based qHTS assay (AID 1963595; active means well fitted inhibition curve with a large enough effect in the signal ratio in the repeat runs, with a control signal flat; the % refers to the signal ratio)
Summary of the method: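 Antagonist mode in DRD2-HEK293 cells: after compound addition with 0.1 mM Ro20-1724, cells received quinpirole (12 nM) and NKH477 (200 nM) for 30 min at room temperature; HTRF cAMP read after 1 h detection.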

[14] = biological target: 5-hydroxytryptamine receptor 2A (Homo sapiens) (UniProt P28223); assay: 5-hydroxytryptamine receptor 2A (HTR2A) small molecule antagonists, cell-based qHTS assay (AID 1963586); further: nearly all actives have a fitted effect of over 45% in size
5-hydroxytryptamine receptor 2A (Homo sapiens), sequence (P28223 whole entry, looked up): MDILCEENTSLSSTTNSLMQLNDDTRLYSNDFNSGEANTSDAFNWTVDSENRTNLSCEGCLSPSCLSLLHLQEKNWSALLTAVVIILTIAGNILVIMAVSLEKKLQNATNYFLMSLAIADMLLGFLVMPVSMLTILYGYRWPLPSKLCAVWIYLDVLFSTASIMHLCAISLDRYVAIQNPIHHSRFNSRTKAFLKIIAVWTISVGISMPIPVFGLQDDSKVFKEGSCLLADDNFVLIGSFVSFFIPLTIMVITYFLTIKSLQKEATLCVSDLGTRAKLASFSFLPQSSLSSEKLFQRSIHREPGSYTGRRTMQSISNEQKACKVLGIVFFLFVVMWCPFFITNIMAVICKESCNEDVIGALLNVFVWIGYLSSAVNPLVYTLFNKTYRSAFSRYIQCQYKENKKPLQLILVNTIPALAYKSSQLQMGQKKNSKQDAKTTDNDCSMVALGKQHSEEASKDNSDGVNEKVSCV
Summary of the method: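 Antagonist-mode intracellular calcium assay: DOI (4 nM) added after 5 min compound pre-incubation at room temperature to dye-loaded HTR2A-CHO cells. Fluorescence followed for 3 min, sampled every second.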

[15] = biological target: 5-hydroxytryptamine receptor 2A (Homo sapiens) (UniProt P28223); assay: 5-hydroxytryptamine receptor 2A (HTR2A) small molecule agonists, cell-based qHTS assay (AID 1963587); further: nearly all actives have a fitted effect of over 30% in size; further: potency means the concentration at half of the fitted maximal effect
Summary of the method: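 HTR2A-CHO cells, plated 18 h at 37 C/5% CO2, dye-loaded 1 h at 37 C; compounds in DMSO added by pin tool (agonist mode). Intracellular calcium flux read as kinetic fluorescence on FDSS over 2 min at 1 s intervals.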

[16] = biological target: Muscarinic acetylcholine receptor M1 (Homo sapiens) (UniProt P11229); assay: Cholinergic receptor muscarinic 1 (CHRM1) small molecule antagonists, cell-based qHTS assay (AID 1963588); further: nearly all actives have a fitted effect of over 40% in size; further: potency means the concentration at half of the fitted maximal effect
Muscarinic acetylcholine receptor M1 (Homo sapiens), sequence (P11229 whole entry, looked up): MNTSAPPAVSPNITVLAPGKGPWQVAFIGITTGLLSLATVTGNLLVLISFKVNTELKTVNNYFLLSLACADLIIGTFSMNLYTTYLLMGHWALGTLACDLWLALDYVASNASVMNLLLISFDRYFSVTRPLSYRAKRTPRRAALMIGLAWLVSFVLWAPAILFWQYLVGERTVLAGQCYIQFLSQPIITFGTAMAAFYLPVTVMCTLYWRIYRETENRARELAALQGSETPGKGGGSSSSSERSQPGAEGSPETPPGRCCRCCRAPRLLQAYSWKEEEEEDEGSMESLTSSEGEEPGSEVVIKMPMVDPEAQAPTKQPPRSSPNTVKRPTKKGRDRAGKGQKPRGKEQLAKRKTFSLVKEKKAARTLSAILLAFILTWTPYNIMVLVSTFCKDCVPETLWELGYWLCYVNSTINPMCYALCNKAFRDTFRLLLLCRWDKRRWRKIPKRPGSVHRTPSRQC
Summary of the method: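 CHRM1-CHO calcium-flux assay, antagonist mode. Cells were seeded 18 h, dye-loaded 1 h at 37 C and given compound for 5 min at RT, then acetylcholine was added at 50nM. FDSS fluorescence was read 3 min; 15 concentrations, three runs.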

[17] = biological target: Muscarinic acetylcholine receptor M1 (Homo sapiens) (UniProt P11229); assay: Cholinergic receptor muscarinic 1 (CHRM1) small molecule agonists, cell-based qHTS assay (AID 1963589); further: nearly all actives have a fitted effect of over 35% in size
Summary of the method: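 Stable CHRM1-CHO cells (human receptor) were incubated 18 h, dye-loaded for 1 h at 37 C and exposed to test compounds for agonist activity, with calcium-dependent fluorescence followed kinetically.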

Measured: Potency

CC(C)(Oc1ccc(CCNC(=O)c2ccc(Cl)cc2)cc1)C(=O)O
inactive: [1] | [2] | [3] | [4] | [5] | [6] | [7] | [8] | [9] | [10] | [11] | [12] | [13]

CC1COc2ccccc2N1C(=O)C(Cl)Cl (configuration not stated)
inactive: [1] | [3] | [4] | [5] | [6] | [14] | [15] | [16] | [17] | [9] | [10] | [12]
active: [2] 21.6 µM

Cc1ccc(C(C)C)cc1O
inactive: [1] | [2] | [3] | [4] | [5] | [6] | [14] | [15] | [16] | [17] | [8] | [9] | [10] | [11] | [12] | [13]

CC(COCC(C)OC(=O)c1ccccc1)OC(=O)c1ccccc1 (configuration not stated)
inactive: [1] | [2] | [3] | [4] | [5] | [6] | [7] | [14] | [15] | [16] | [17] | [10] | [11] | [12] | [13]

Cc1cccc(Nc2ccccc2C(=O)O)c1C
inactive: [1] | [2] | [3] | [4] | [5] | [6] | [7] | [10] | [11] | [12] | [13]

CN(C)c1cccc(O)c1
inactive: [1] | [3] | [4] | [5] | [6] | [14] | [15] | [16] | [17] | [9] | [10] | [12] | [13]
43.9 µM (active) and inactive: [2]

O=C1CC2(CCCC2)CC(=O)N1CCCCN1CCN(c2ncccn2)CC1
inactive: [1] | [2] | [3] | [4] | [5] | [6] | [7] | [8] | [9] | [10] | [11] | [12]

O=Cc1ccccc1C=O
24.3 µM (active) and inactive: [2]
61.1 µM (active) and inactive: [1]
inactive: [3] | [4] | [5] | [6] | [14] | [15] | [17] | [9] | [10] | [12] | [13]
42.1 µM (active) and inactive: [16]
active: [11] 43.3 µM

C=C[C@H]1CN2CC[C@H]1C[C@H]2[C@H](O)c1ccnc2ccc(OC)cc12
inactive: [1] | [2] | [3] | [4] | [5] | [6] | [7] | [14] | [16] | [8] | [9] | [10] | [12] | [13]

C[C@@H]1CC(=O)NN=C1c1ccc(NN=C(C#N)C#N)cc1
active: [1] 11.9 µM and 21.1 µM | [2] 23.7 µM and 26.6 µM
inactive: [3] | [4] | [5] | [6] | [7] | [14] | [15] | [16] | [17] | [12]

C=C1C[C@]23C[C@@]1(O)CC[C@H]2[C@@]12C=C[C@H](O)[C@@](C)(C(=O)O1)[C@H]2[C@@H]3C(=O)O
inactive: [1] | [2] | [3] | [4] | [5] | [6] | [14] | [15] | [16] | [17] | [8] | [10] | [12] | [13]

COS(C)(=O)=O
inactive: [1] | [2] | [3] | [4] | [5] | [6] | [7] | [8] | [9] | [10] | [11] | [12] | [13]

OCC(CO)(CO)CO
inactive: [1] | [2] | [3] | [4] | [5] | [6] | [7] | [14] | [15] | [16] | [8] | [9] | [10] | [12] | [13]

CC1(C)O[C@@H]2C[C@H]3[C@@H]4C[C@H](F)C5=CC(=O)C=C[C@]5(C)[C@@]4(F)[C@@H](O)C[C@]3(C)[C@]2(C(=O)CO)O1
inactive: [1] | [2] | [3] | [4] | [5] | [6] | [7] | [10] | [11] | [12] | [13]

N[C@@H](Cc1c[nH]c2ccc(O)cc12)C(=O)O
inactive: [1] | [2] | [3] | [4] | [5] | [6] | [7] | [16] | [17] | [8] | [10] | [12] | [13]
active: [15] 599 nM and 8.49 µM
